The structures appear in SMILES notation. Records with an inconclusive call do not appear. Active and inactive are the calls of the source. Calls follow the shape of the full dose curve.
% is scaled to controls: 0 for no effect and ±100 for the full control effect.

Sequence of Progesterone receptor (Homo sapiens) (P06401 whole entry, looked up): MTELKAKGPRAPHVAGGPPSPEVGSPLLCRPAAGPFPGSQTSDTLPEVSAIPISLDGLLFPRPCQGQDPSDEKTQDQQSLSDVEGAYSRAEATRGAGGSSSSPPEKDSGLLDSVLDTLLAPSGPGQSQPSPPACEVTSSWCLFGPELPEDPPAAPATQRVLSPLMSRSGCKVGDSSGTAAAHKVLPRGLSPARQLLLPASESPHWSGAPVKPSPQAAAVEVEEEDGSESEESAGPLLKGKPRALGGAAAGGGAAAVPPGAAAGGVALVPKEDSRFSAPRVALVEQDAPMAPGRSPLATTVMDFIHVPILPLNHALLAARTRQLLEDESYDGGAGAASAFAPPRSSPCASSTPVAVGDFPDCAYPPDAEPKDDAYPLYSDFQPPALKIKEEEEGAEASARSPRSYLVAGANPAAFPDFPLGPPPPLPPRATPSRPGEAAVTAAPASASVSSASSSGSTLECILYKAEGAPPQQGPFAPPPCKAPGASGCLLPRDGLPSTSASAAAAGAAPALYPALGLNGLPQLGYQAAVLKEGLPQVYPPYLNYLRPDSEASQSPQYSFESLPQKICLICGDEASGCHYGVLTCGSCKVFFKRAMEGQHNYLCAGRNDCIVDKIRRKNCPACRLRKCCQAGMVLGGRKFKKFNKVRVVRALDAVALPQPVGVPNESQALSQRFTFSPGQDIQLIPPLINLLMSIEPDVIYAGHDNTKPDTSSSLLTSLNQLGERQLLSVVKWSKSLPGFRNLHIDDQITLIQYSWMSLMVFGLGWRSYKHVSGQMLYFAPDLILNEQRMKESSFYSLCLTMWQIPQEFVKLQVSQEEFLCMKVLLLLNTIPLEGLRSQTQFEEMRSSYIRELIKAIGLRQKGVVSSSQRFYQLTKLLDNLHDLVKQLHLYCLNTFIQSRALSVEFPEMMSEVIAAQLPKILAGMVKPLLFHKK

The test addresses Progesterone receptor (Homo sapiens) (UniProt P06401). The test is described as follows: qHTS assay to identify small molecule agonists of the progesterone receptor (PR) signaling pathway (AID 1346784). Also: nearly all actives have a fitted effect of over 30% in size. As to conditions: PR-UAS-bla HEK293T, beta-lactamase FRET ratio, 16 h; series mostly up to 92.4 µM; activation: at the top concentration. The source says: U.S. Tox21 Program National Center for Advancing Translational Sciences [NCATS] NIH Chemical Genomics Center [NCGC] U.S. Environmental Protection Agency [EPA] National Institutes of Environmental Health Sciences [NIEHS] National Toxicology Program [NTP] U.S. Food and Drug Administration [FDA] […] Endocrine disrupting chemicals (EDCs) and their interactions with steroid hormone receptors like PR causes disruption of normal endocrine function. To identify the compounds that activate PR signaling, a PR-UAS-bla GripTite cell line i.e. PR-UAS-bla HEK 293T (Invitrogen, Carlsbad, CA, USA) containing a beta-lactamase reporter gene under the control of an Upstream Activator Sequence (UAS) was used to screen Tox21 10K compound library.
Tox21 Assay Protocol Summary: PR-UAS-bla HEK 293T cells were dispensed at 3,000 cells/5 uL of assay medium containing 2% charcoal stripped FBS per well into black wall/clear-bottom 1536-well plates using a Multidrop Combi (ThermoFisher Scientific, Waltham, MA) dispenser. After the assay plates were incubated at a 37C and 5% CO2 for 6hr, 23 nL of compounds dissolved in DMSO, positive controls or DMSO only was transferred to the assay plate by a Pintool station (Kalypsys, San Diego, CA). The plates were incubated at 37C and 5% CO2 for 16hr. Then 1 uL of LiveBLAzer B/G FRET substrate was added using a BioRAPTR FRD (Flying Reagent Dispenser, Aurora Discovery, San Diego, CA). After the plates were incubated at room temperature for 2 hours, fluorescence intensity was measured by an Envision plate reader (PerkinElmer, Shelton, CT).
A general note: In qHTS, concentration-response curves come from the screen itself.
On to `O=C(O)COc1cc(Cl)c(Cl)cc1Cl`, for which the Potency result was “inactive”. On to `CCSCc1ccccc1OC(=O)NC`, for which the “activation” value was 1.07% (inactive). The same measure, in the same setting: the value for `O=C(Cc1ccccc1)c1ccccc1` was 1.49% (inactive). In the case of `COC(=O)C1(O)c2ccccc2-c2ccccc21`, the “activation” value is -3.66% (inactive). For the molecule `C[C@H](N)[C@H](O)c1ccc(O)c(O)c1`, the “activation” value was -0.197% [at 42.5 µM] (inactive).

Turning to `NP(N)(=O)NC(=O)c1ccc(F)cc1`, the “activation” value is -0.0745% [at 42.5 µM] (inactive). The same measure, in the same setting: the value for `CCCN(CCC)C(=O)Cc1c(-c2ccc(Cl)cc2)nc2ccc(Cl)cn12` was 5.97% [at 42.5 µM] (inactive); that for `CCCCC#N` was -3.25% (inactive).

For the molecule `CCCN(CCOc1c(Cl)cc(Cl)cc1Cl)C(=O)n1ccnc1`, the Potency entry is “inactive”. As to `CCOC(=O)NC(O)C(Cl)(Cl)Cl` (stereo not given), the “activation” value is -0.631% [at 42.5 µM] (inactive). Same read-out and setting: the value for `COc1ccc(C(=O)c2c(C)n(CCN3CCOCC3)c3ccccc23)cc1` was -0.135% [at 42.5 µM] (inactive). The same measure, in the same setting: the value for `CCCCCCCCn1sccc1=O` was -11.1% (inactive); that for `NNCCO` was -1.03% (inactive). Same read-out and setting: the value for `Cc1ccccc1` was -1.47% (inactive); that for `N#CC(C#N)=C(C#N)C#N` was -1.04% (inactive).

In the case of `Cc1ccc(N)c(C)c1`, the Potency entry is “inactive”. Regarding `C1CS1`, the “activation” value is 1.68% (inactive). As to `C1CCNCC1`, the “activation” value was -0.723% (inactive).

`CC[N+]1(CCOC(=O)C(O)(c2ccccc2)c2ccccc2)CCCCC1`: the “activation” value is -4.19% [at 42.5 µM] (inactive).

As for `CCCCCBr`, the “activation” value is -0.009% (inactive). As for `Cc1ccc2c(C)cccc2c1`, the “activation” value is -2.45% (inactive). In the case of `CC(CC(C(N)=O)(c1ccccc1)c1ccccc1)N(C)C` (stereo not given), the “activation” value is -1.65% [at 42.5 µM] (inactive). As to `O=C=NC1CCCCC1`, the “activation” value was -0.757% (inactive).

As for `C[Si](Cn1cncn1)(c1ccc(F)cc1)c1ccc(F)cc1`, the Potency entry was “inactive”. As to `O=C(NC(=O)c1cc(F)c(F)cc1Cl)Nc1cc(F)ccc1N1CCC(C(=O)O)CC1`, the “activation” value was -3.37% [at 42.5 µM] (inactive). For the molecule `c1ccc2c(c1)-c1cccc3cccc-2c13`, the Potency entry is “inactive”. As to `C[N+]1(CCF)[C@@H]2CC[C@H]1CC(OC(=O)C(O)(c1ccccc1)c1ccccc1)C2` (stereo not given in full), the “activation” value was -0.971% [at 42.5 µM] (inactive). On the same count and under the same terms, to `CC(C)(C)OOC(C)(C)CCC(C)(C)OOC(C)(C)C` belongs -0.155% (inactive). Take `CC(=O)OC(c1ccccc1)C(Cl)(Cl)Cl` (stereo not given): the “activation” value was 1.02% (inactive). In the case of `O=C1NC(=O)C(=O)C(=O)N1`, the “activation” value is -1.86% (inactive). On the same count and under the same terms, the value for `CCOP(=S)(OCC)SCSc1cc(Cl)ccc1Cl` was -0.899% (inactive); that for `C[N+](C)(C)CCOC(=O)C(O)(c1ccccc1)c1ccccc1` was -0.133% [at 42.5 µM] (inactive).

With `COC1=CC(=O)O[C@@H](/C=C/c2ccc3c(c2)OCO3)C1`, the “activation” value was -1.77% (inactive). Consider `CCCCC(CC)CO[N+](=O)[O-]` (stereo not given), for which the “activation” value is -1.43% (inactive).

As to `O=C(O)c1cc(I)cc(I)c1I`, the “activation” value was -5.4% (inactive). With `Cc1cnc(C2=NC(C)(C(C)C)C(=O)N2)c(C(=O)O)c1` (stereo not given), the “activation” value is 0.0074% (inactive). The same measure, in the same setting: to `CCCCCCCCCCCCCCCl` belongs -0.133% (inactive); to `COc1cc(CC(C)N)c(OC)cc1Br` (stereo not given), 1.39% (inactive). In the case of `CCCC1CCCCN1` (stereo not given), the “activation” value is 4.88% [at 42.5 µM] (inactive).

As for `CCCCCCCCCCCCN(C)C`, the “activation” value is 1.51% (inactive).
